The text below walks through data of the supplement of paper PMC6555819.

The assay concerns VDR:RXRa (NR concentration 270 nM, RXRa partner concentration 90 nM). Nature of the assay: PBM binding z-score (relative to random genomic background probes); higher = stronger binding; sequences stand for … in GC…GCGATTGACAGCGTAGAATGAAGG
The method, then:
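Protein-binding microarray (Agilent 4x180K custom design, double-stranded 60-nt probes: 5' GC cap, 34-nt variable region, 24-nt constant primer region; full probe sequence given). Purified or IVT nuclear receptor:RXRα heterodimers (3:1 NR:RXRα, mostly 270:90 nM) or homodimers were incubated for 1 h in PBS with 2% milk and no ligand, then detected with Alexa488 antibodies. Fluorescence from o1-orientation probes (~5 replicates averaged) was converted to z-scores against 500 random hg19 background probes. Variable regions are seed direct-repeat (DR0–DR5) sites, all their single-nucleotide variants and half-site ablations.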
In the case of GGAACGGGGGCATTCGAGTTGATAGCATGGCGAT, the PBM binding z-score turned out to be 5.52.
With TCGAGTAGGTTACGGGGGCATTCCGGGATGAAGA the figure was 3.83; with CATACAGGGTAAGCTAGGCCAGAGTAGGGACGGC, -0.528; with CAAACTAGGTCAAAGGTCAAGGTCGAGCCAACCA, 6.86.
In the case of TCTAGTTGGTCAAAGGTCAAACACTCGAAATGCG it was 5.41; in that of CGAACTAGGTCAAACGACAGTGAAAGGCGACGTA, 1.43; in that of CGAATTAGGTCACCAGGACAGTGAAGAGGTTGGA, 2.06.
On to ACTAGTTGGTCAGCTGAGGTCACACAAAATTCGG, for which the PBM binding z-score worked out at 4.79.
As for TAGCCAAGGTCATTCAGGGGCCAGTATAGAAAGC, the PBM binding z-score amounted to 5.28.
Take CGAACTAGCTCAAAGGACAGTGAAAGGCGACGTA: the PBM binding z-score is -0.564.
CCGAGTAGGTTACGAGGGGGAATTCAGTGCGAAT had a PBM binding z-score of 1.7.
On to CCTAGATGGTCAGGAGGTCACACACCGGATATGA, for which the PBM binding z-score came out at 3.76.
CCTAGCCGGCCAATCTGGGTCACTCAAGGCTTGA: the PBM binding z-score is 0.613.
CCGGGTAGGTTACGAGGGGGCATTCAGTGCGAAT showed a PBM binding z-score of 5.31.
For the sequence TCGAGTAGGTTACGGGGGCATTCTGGGATGAAGA, the PBM binding z-score was 3.65.
For the sequence CCTACTGGGCCAAAGGTCTTTGATTCCAATGCTC, the PBM binding z-score was -0.283.
CGATCTAGGTCAAAGGACAGTGAAAGGCGACGTA displayed a PBM binding z-score of 1.15.
In turn, CGAACTAGGTCAGAACAGTACAGTGAAGGATGAT yielded a PBM binding z-score of 0.879.
In the case of CGAACTTGGTCAAAGGACAGTGAAAGGCGACGTA, the PBM binding z-score was -0.101.
CGTCAACGTTCAACTAAGGTAACGTAAAGCACGC displayed a PBM binding z-score of 0.25.
In the case of CTATGTAGGTTAAGGGGGTCATTCATTTTGAAAG it was 7.08; in that of ACATGTAGGTTAGGGTCATTCAGAAAGTAGGGAA, 4.52.
In the case of CGTCCAAGGTAAGAGAGGTCAGTGAATGCCGAGT it was 4; in that of CCTCCAAGGTCATAGGAGGTCAGTGAAGACAGAT, 6.6; in that of CGTCAAAGTTCAAGCTAACGTAACAGAAAGCAGC, 4.18.
For CGTCCAAGGTCAGATAGGTCAGTGAATGCCGAGT, the PBM binding z-score worked out at 4.9.
On to ACTAGCAGGCCAAGGGTGACTCAAGATTAGTCCG, for which the PBM binding z-score was -0.401.
With TGGCCTAGGTCATGGGCCAGTATACCACGCGAAC the figure was 1.62; with ATATGTGGGTTATCGGGTCATTCAGTTTGCGCAT, 5.21; with TCTAGTTCGTCACGGAGGTCACACACGACGGGTA, 4.68.
TATACTGGGTCAAAGGCCAGAGTACGAATGTCGA: the PBM binding z-score turned out to be 2.38.
With ATCTCTAGGTGAAAGTTCAGTGAATCCCGAGGAT, the PBM binding z-score turned out to be 1.83.
In the case of ATAGAAAGGTCGAAGGTGAGTATACCCACCCGAA it was 2.88; in that of TCGAGTAGGTTACGGGGGCTTTCAGGGATGAAGA, 2.02.
With AGTCAAATTTCACTAGGTAACGTAAGATTCAGCT, the PBM binding z-score was 0.337.
In the case of CTCGAAAGGGCGTGCTCAGGTGAGTATACCAAAC it was -0.0475.
The sequence AGAATGAGGTTACCAAAGATCAGTGAAACGCTTG returned a PBM binding z-score of 1.45.
ACTTACGGGTCAACGGGGTTATAGCACGCGTATA displayed a PBM binding z-score of 7.87.
Sequence TCGAGTAGGTTACGGAGGCATTCAGGGATGAAGA registered a PBM binding z-score of 0.176.
The sequence CTATGTAGGTTAAGGGGCTCATTCAGTTTGAAAG registered a PBM binding z-score of 0.993.
